Results reported in PubChem BioAssay (NCATS).
Values without a mark were called inactive. Inconclusive results are not listed. Active and inactive are the calls of the source. Calls follow the shape of the dose curve; as a rule, active = well fitted activation curve with a large enough effect; inconclusive = small, poorly fitted or top-dose-only effect; inactive = flat fitted curve, though single readings scatter.

assay: Cellular Toxicity (caspase-3) Hek293 (AID 664); conditions: HEK293 caspase-3 activation, DMSO = 0%, 100 µM tamoxifen = 100%; series mostly up to 92.2 µM; caspase-3 activation: at the top concentration;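 also: cells exposed to compound for 16 h at 37 °C before readout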
How it was run: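 HEK293 cells in complete medium treated 16 h at 37 °C, then Caspase-Glo 3/7 luminescence read after 20 min at room temperature. Normalized to DMSO and 100 uM tamoxifen; AC50 from Hill fit of concentration-response.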

Question: With `O=c1ccc2ccccc2o1` as the molecule, how does the “caspase-3 activation” value read?
Answer: The value was -1.44%.

Question: With `CCCCCCc1ccc(O)cc1O` as the molecule, how does the “caspase-3 activation” value read?
Answer: Its value is -1.11%.

Question: For `O=C(O)CCCCC(=O)O`, which “caspase-3 activation” value is on record?
Answer: Its value is -1.35%.

Question: Which “caspase-3 activation” value does the source give for `CC(=O)Oc1ccc(C(c2ccc(OC(C)=O)cc2)c2ccccn2)cc1` here?
Answer: Its value is 0.455%.

assay: Cellular Toxicity (caspase-3) N2a (AID 665); conditions: N2a cells, luminescence; Potency: caspase-3 activation; series mostly up to 92.2 µM; caspase-3 activation: at the top concentration;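 also: compound exposure lasted 16 h at 37 °C before readout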; also: potency is read from the fitted curve at half-maximal effect
How it was run: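 Mouse N2a neuroblastoma cells, 1500 per well, treated 16 h at 37 °C in complete medium; caspase-3/7 activity by Caspase-Glo luminescence after 1 h. Normalized to DMSO and 10 uM staurosporine; AC50 from Hill fits.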

Question: With `C=C(CC)C(=O)c1ccc(OCC(=O)O)c(Cl)c1Cl` as the molecule, how does the “caspase-3 activation” value read?
Answer: The value was -12.3%.

Question: For `C=CCc1ccc(O)c(OC)c1`, which “caspase-3 activation” value is on record?
Answer: Its value is -6.02%.

Question: With `NC(=NCCCCCCN=C(N)/N=C(\N)Nc1ccc(Cl)cc1)/N=C(\N)Nc1ccc(Cl)cc1` as the molecule, how does the “caspase-3 activation” value read?
Answer: The value was -6.01%.

Question: For `CC(O)C(=O)O` (stereo not given), which “caspase-3 activation” value is on record?
Answer: Its value is -1.59%.

Question: Which “caspase-3 activation” value does the source give for `CC(=O)O[C@]1(C(C)=O)CC[C@H]2[C@@H]3C[C@H](C)C4=CC(=O)CC[C@]4(C)[C@H]3CC[C@@]21C` here?
Answer: Its value is -1.49%.

Question: For `Nc1ccc(C(=O)O)cc1`, which “caspase-3 activation” value is on record?
Answer: Its value is 2.89%.

Question: For `Oc1c(I)cc(Cl)c2cccnc12`, which “caspase-3 activation” value is on record?
Answer: Its value is 6.66%.

Question: Which “caspase-3 activation” value does the source give for `CN(C)/N=N/c1nc[nH]c1C(N)=O` here?
Answer: Its value is -3.27%.

Question: With `COc1cccc2c1C(=O)c1c(O)c3c(c(O)c1C2=O)C[C@@](O)(C(=O)CO)C[C@@H]3O[C@H]1C[C@H](N)[C@H](O)[C@H](C)O1` as the molecule, how does the Potency read?
Answer: The Potency was 3.16 µM (active).

Question: Which “caspase-3 activation” value does the source give for `Oc1ccc(O)cc1` here?
Answer: The value was -17.4%.

Question: For `COc1cccc2c1C(=O)c1c(O)c3c(c(O)c1C2=O)C[C@@](O)(C(C)=O)C[C@@H]3O[C@H]1C[C@H](N)[C@H](O)[C@H](C)O1`, which Potency is on record?
Answer: The Potency was 3.98 µM (active).

Question: For `Oc1ccc(Cl)cc1Sc1cc(Cl)ccc1O`, which “caspase-3 activation” value is on record?
Answer: The value was 0.088%.

Question: For `O=C1OC(c2ccc(O)cc2)(c2ccc(O)cc2)c2ccccc21`, which “caspase-3 activation” value is on record?
Answer: Its value is 10.5%.

Question: With `C[C@]12CC[C@@H]3c4ccc(O)cc4CC[C@H]3[C@@H]1CC[C@@H]2O` as the molecule, how does the “caspase-3 activation” value read?
Answer: The value was 4.45%.

Question: With `Oc1c(Cl)cc(Cl)cc1Sc1cc(Cl)cc(Cl)c1O` as the molecule, how does the “caspase-3 activation” value read?
Answer: The value was 11.2%.

Question: With `CC/C(=C(/CC)c1ccc(O)cc1)c1ccc(O)cc1` as the molecule, how does the “caspase-3 activation” value read?
Answer: Its value is 7.88%.
